# Test results reported in PubChem BioAssay AID1851 (National Center for Advancing Translational Sciences (NCATS), 2009).
# Where “and” joins values, the source holds several entries; their conditions need not be identical. Identical values can stand only once. In all, about 16,000 compounds went through this assay and about 5,100 (32%) were called active. Inconclusive results (about 25%) are left out. The list shows a part of the results. A number with no mark means an inactive call. The call rests on the fitted dose curve; in most records, active means well fitted curve in the direction sought with a large enough effect; inconclusive means small, poorly fitted or top-dose-only effect, or effect the other way; inactive means no such curve, though single readings can be large or run the other way.
# Target: Cytochrome P450 3A4 (Homo sapiens) (UniProt P08684)
# Test: Cytochrome panel assay with activity outcomes
# Details: recombinant CYP, pro-luciferin dealkylation, luminescence, p450-cyp3a4; series mostly up to 57.1 µM; activity, negative = inhibition: at the top concentration
# Experimental: The P450 gene superfamily is involved in the metabolism and clearance of xenobiotics. This assay used various human CYP P450 isozymes to measure the dealkylation of various pro-luciferin substrates to luciferin. The luciferin is then measured by luminescence after the addition of a luciferase detection reagent. Pro-luciferin substrate concentration in the assay was equal to its KM for its CYP P450 isozyme. Inhibitors and some substrates limit the production of luciferin, and decrease measured luminescence.
# NCGC Assay Protocol Summary:
# 1, Reagent, 2 uL, Isozyme and Pro-Luciferin
# 2, Library compounds, 23 nl, 40 uM to 0.24 nM dilution series
# 3, Controls, 23 nl, Isozyme specific inhibitor
# 4, Reagent, 2 uL, NADPH regeneration solution
# 5, Incubation time, 60 min, Isozyme specific temperature
# 6, Reagent, 4ul, Detection reagent
# 7, Incubation time, 20 min, Isozyme specific temperature
# 8, Detection, 1 sec, ViewLux luminescent read
# The luciferase-based P450-GloTM Screening Systems were obtained from Promega (Madison, WI) for CYP 1A2 (V9770), CYP 2C9 (V9790), CYP2 C19 (V9880), CYP 2D6 (V9890), and CYP 3A4 Luciferin-PPXE (V9910) and were adapted for 1,536-well microplates and an automated protocol. The control compounds furafylline for 1A2 (F124), sulfaphenazole for CYP 2C9 (S0758), ketoconazole for CYP 2C19 (K1003), quinidine for 2D6 (Q3625), and ketoconazole for 3A4 (K1003) were purchased from Sigma Aldrich (St. Louis, MO). Recombinant P450 enzymes were obtained from baculovirus constructs expressed in insect cells (BD/Gentest).
# Medium-binding white solid Kalypsys plates used. Mixtures kept on ice. 1A2: 10 nM 1A2, 100 uM Luc-ME, 100 mM KPO4; 2C9: 10 nM 2C9, 100 uM Luc-H, 25 mM KPO4; 2C19: 5 nM 2C19, 10 uM Luc-H EGE, 50 mM KPO4; 2D6: 5 nM 2D6, 30 uM Luc-ME EGE, 100 mM KPO4; 3A4: 10 nM, 25 uM Luc-PPXE. All amounts are reflected in their final concentration, working concentration is 2x.
# NADPH regeneration solution: 1.3 mM NADP+, 3.3 mM glucose-6-phosphate, 3.3 mM MgCl2, 0.4 U/mL glucose-6-phosphate dehydrogenase for all isozymes, 200 mM KPO4 for 3A4. Mixture prepared at RT but kept on ice during automated run.
# RT incubation in auxilliary plate hotel for 1A2, 2D6, and 3A4; 37C for 2C9 and 2C19.
# Keywords: P450, CYP1A2, CYP2C19, CYP2C9, CYP2D6, CYP3A4, Luciferase, MLSMR, MLSCN, NIH Roadmap, qHTS, NCGC
# On the % scale 0 is the no-effect control and ±100 the full control effect.
# Chain of Cytochrome P450 3A4 (Homo sapiens) (P08684 whole entry, looked up): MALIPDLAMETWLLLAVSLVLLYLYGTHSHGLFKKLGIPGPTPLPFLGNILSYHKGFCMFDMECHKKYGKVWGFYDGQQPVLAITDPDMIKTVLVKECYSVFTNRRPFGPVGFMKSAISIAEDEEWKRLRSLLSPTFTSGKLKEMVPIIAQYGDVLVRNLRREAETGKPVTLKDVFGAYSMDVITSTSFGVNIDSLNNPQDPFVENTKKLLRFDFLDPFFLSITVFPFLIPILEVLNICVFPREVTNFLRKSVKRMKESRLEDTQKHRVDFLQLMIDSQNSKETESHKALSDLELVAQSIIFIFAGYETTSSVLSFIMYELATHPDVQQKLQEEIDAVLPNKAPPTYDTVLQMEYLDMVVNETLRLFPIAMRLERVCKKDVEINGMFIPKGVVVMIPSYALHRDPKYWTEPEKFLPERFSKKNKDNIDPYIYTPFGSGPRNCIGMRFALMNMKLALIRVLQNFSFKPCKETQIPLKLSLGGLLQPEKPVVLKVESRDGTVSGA
Compound,AC50,"activity, negative = inhibition"
CN1Cc2c(ccc3c2OCO3)[C@@H]2[C@@H](O)Cc3cc4c(cc3[C@@H]21)OCO4,5.01 µM (active),–
CNC[C@H](O)c1ccc(O)c(OC)c1,–,-5% [at 25.6 µM]
CN(C)C=C1C(=O)N(C2CCCCC2)C(=O)N(C2CCCCC2)C1=O,–,-29.6%
CC[C@@H]1CN2CCc3cc(OC)c(OC)cc3[C@H]2C[C@@H]1C[C@@H]1NCCc2cc(O)c(OC)cc21,–,inactive
C[C@H](Br)C(=O)c1ccc2cc(Br)c3ccccc3c2c1,–,-23.5% [at 11.4 µM]
NC(=O)CN1C[C@@H](O)CC1=O,–,-2.79%
COc1ccc(OCC(=O)Nc2ccc(Cl)cc2C(=O)c2ccccc2)cc1,2.24 µM (active),–
CN1C(=O)C(C2c3ccccc3C(=O)N2Cc2ccc([N+](=O)[O-])cc2)C(=O)N(C)C1=O (stereo not given),–,-20.1% [at 11.4 µM]
CCCCN1C(=O)/C(=C/c2ccc(N(C)C)cc2)C(=O)N(Cc2ccco2)C1=O,–,-12% [at 2.29 µM]
COC(=O)CN1CN(c2ccccc2)C2(CCN(Cc3ccc4ccccc4c3)CC2)C1=O,15.8 µM (active),–
CCCc1cc2c(n1Cc1cccc(Cl)c1)C(C)C1CN(C(=O)c3ccccc3)C(C)(C(=O)OC)C21 (stereo not given),5.01 µM (active),–
CN1CC[C@@]2(CCCN(C(=O)Oc3ccccc3)C2)C1,12.6 µM (active),–
c1cncc(CNCCN2CCNCC2)c1,–,-5.07% [at 11.4 µM]
O=C1NCN(c2ccccc2)C12CCN(CCCOc1ccc(F)cc1)CC2,–,18.9%
C[C@H](CCC(=O)O)[C@H]1CC[C@]2(C)[C@@H]3C(=O)C[C@H]4C(C)(C)[C@@H](O)CC[C@]4(C)[C@H]3C(=O)C[C@@]12C,–,-2.04% [at 11.4 µM]
Oc1ccc(-c2nc(-c3ccc(F)cc3)c(-c3ccncc3)[nH]2)cc1,0.501 µM (active),–
O=S(=O)(O)/C(=C\c1ccccc1)c1ccccc1 (tested in a mixture with another compound),–,-11.7% [at 11.4 µM]
O=c1[nH]cnc2[nH]cc(CN3CCCCC3)c12,–,-10.7% [at 11.4 µM]
O=P(c1ccccc1)(c1ccccc1)N1CC2(CC2)CC(O)(c2ccccc2)C1 (stereo not given),–,1.88%
NCCc1ccc(O)cc1,–,-2.1%

Compound,AC50,"activity, negative = inhibition"
NNC(N)=O,–,-9.12%
O=P(O)(O)CCP(=O)(O)O,–,6.5% [at 11.4 µM]
CCC1(CC)C(=O)C=CNC1=O,–,-11.7% [at 25.6 µM]
CC[C@]1(OC(=O)CN)C(=O)OCc2c1cc1n(c2=O)Cc2cc3ccccc3nc2-1,–,-27% [at 11.4 µM]
CN(C)CCC(=O)[C@@]1(O)CC[C@H]2[C@H]3CC=C4C[C@@H](O)CC[C@]4(C)[C@H]3CC[C@]21C,–,-0.253% [at 11.4 µM]
c1ccc2c(c1)-c1ccccc1C2N1CC2CCC(CC2)C1,–,-5.36% [at 11.4 µM]
O=C(C[n+]1ccc2ccccc2c1)c1ccc2ccc3ccccc3c2c1,–,-29.1% [at 11.4 µM]
N#C/C(=C\c1ccc(O)c(O)c1)C(N)=S,12.6 µM (active) and 15.8 µM (active),–
CNC(=S)NC1CC2CCCC(C1)N2CC(C)C (stereo not given),–,-10%
CCCCc1ccc(C(=O)O)nc1,–,-1.67% [at 25.6 µM]
COC(=O)C1=CCCN(C)C1,–,inactive
COc1ccc(C[C@@H](N)c2ccc(OC)cc2)cc1,–,-30.1% [at 11.4 µM]
CCOC(=O)N(c1ccccc1)P1(=S)OCCO1,–,-25.1% [at 11.4 µM]
C[C@]1(C(=O)O)[C@@H]2CC[C@@H](O2)[C@@]1(C)C(=O)O,–,-4.96%
CC[C@H]1CN2CCc3cc(OC)c(OC)cc3[C@H]2C[C@@H]1C[C@H]1NCCc2c1[nH]c1ccc(O)cc21,–,-8.94% [at 11.4 µM]
Cc1oc(-c2ccccc2F)nc1CS(=O)CC(=O)N1CCC2(CC1)OCCO2 (stereo not given),25.1 µM (active),–
O=C(O)[C@@H]1C[C@H]1[C@@H](NP(=O)(c1ccccc1)c1ccccc1)c1ccccc1,–,-0.397%
NCCCN1CCN(c2ccccc2)CC1,–,-17.3% [at 11.4 µM]
Cc1nc(N)sc1CCN,–,-5.83%
COc1ccccc1N1CCNCC1,–,inactive

Compound,AC50,"activity, negative = inhibition"
Cc1ccc(-c2nc3ccccc3c(=O)n2-c2ncccc2C)cc1,–,-6.07% [at 2.29 µM]
CC(C)C(=O)CP(=O)(O)O,–,2.74% [at 11.4 µM]
O=C(Cn1ncc2ccsc2c1=O)N1CCC2(CC1)OCCO2,–,-18.2%
CC(=O)c1c(O)c(C)c(O)c(Cc2c(O)c3c(c(C(=O)/C=C\c4ccccc4)c2O)OC(C)(C)C=C3)c1O,12.6 µM (active),–
COCCn1c(SCc2nc3sc(C(=O)OC)c(C)c3c(=O)[nH]2)nc2ccccc21,3.55 µM (active),–
O=[N+]([O-])c1cc(O)c(O)c([N+](=O)[O-])c1,–,inactive
O=c1c2ccccc2c2ccccc2c(=O)n1-c1cc2c3ccccc3ccc2c2ccccc12,–,-20.6% [at 11.4 µM]
NCCCNCCSP(=O)(O)O,–,5.35%
CN1C(=O)COc2c(C(=O)N[C@@H]3CN4CCC3CC4)cc(Cl)cc21,–,-5.69%
C[C@@]12CC[C@@H]3[C@H](CCC4=CC(=O)CC[C@]43C)[C@@H]1CC[C@@H]2C(=O)COS(=O)(=O)c1ccc(Br)cc1,–,20.5% [at 11.4 µM]
N#Cc1ccc(CN2CC[C@@]3(CCCN(C(=O)Oc4ccccc4)C3)C2)cc1,7.94 µM (active),–
CN1[C@@H](CC(=O)c2ccccc2)CCC[C@@H]1C[C@@H](O)c1ccccc1,–,-5.81% [at 25.6 µM]
CCCn1c(C)c(C(=O)c2cccc3ccccc23)c2ccccc21,–,-13.7%
COc1c2c(cc3c1OCO3)CCN(C)C2,–,-16.8% [at 25.6 µM]
C=C(C)c1ccccc1 (tested in a mixture with another compound),–,-22.2% [at 11.4 µM]
CC[C@H]1C(=O)OC[C@H]1Cc1cncn1C,10 µM (active) and 3.16 µM (active),–
CC(=O)O[C@@H]1CN2CCC1CC2,–,-14.7%
CCOP(=O)(OCC)c1nc(/C=C/c2ccccc2)oc1NCc1ccccc1,14.1 µM (active),–
NC(=O)COc1c(F)cc(SCCNS(=O)(=O)c2ccccc2)cc1F,12.6 µM (active),–
CCCCCCCCCC[Si](C)(C)CCC(=O)N[C@@H](Cc1ccc(C)cc1)c1ccccc1,–,-12.4%
